Data on 14 compounds can be found in the supplement of paper PMC10477191.

Molecules are shown by their SMILES. ± gives the standard deviation of the averaged measurements.

This assay concerns Drosophila ezoana antennal basiconic sensillum ab7. Description: odor-evoked OSN spike response (post minus pre-stimulus); higher = stronger neuronal excitation. As to conditions: odor dilution: 10^-4. As for the experimental part: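 Single sensillum recordings from antennal basiconic sensilla of D. ezoana. A 500 ms pulse of odorant (10^-4 in mineral oil or DMSO) was delivered; the response is the change in action potential frequency between the 1 s pre- and post-stimulus windows (spikes/s).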
Turning to `CCCCCOC(C)=O` [pentyl acetate], the “odor-evoked OSN spike response” value turned out to be 59.2 ± 30 spikes/s.
For `CCCCCC(C)=O` [2-heptanone], the “odor-evoked OSN spike response” value is 138 ± 39 spikes/s.
Regarding `CCCCC(C)O` (centres undefined) [2-hexanol], the “odor-evoked OSN spike response” value turned out to be 56.1 ± 29 spikes/s.
As for `CC(=O)CCC=C(C)C` [6-methyl-5-hepten-2-one], the “odor-evoked OSN spike response” value was determined as 140 ± 40 spikes/s.
For the compound `CCCCCCCC(C)O` (centres undefined) [2-nonanol], the “odor-evoked OSN spike response” value turned out to be 52.3 ± 32 spikes/s.
The result for `CCOC(=O)C(C)O` (centres undefined) [Ethyl lactate] reads 60.2 ± 36 spikes/s.
As for `CCCCC(C)=O` [2-hexanone], the “odor-evoked OSN spike response” value was 50.2 ± 29 spikes/s.
On to `CCCCCCCC(C)=O` [2-nonanone], for which the “odor-evoked OSN spike response” value was 66.8 ± 40 spikes/s.
Take `CCOC(=O)CC(C)O` (centres undefined) [Ethyl-3-hydroxybutyrate]: the “odor-evoked OSN spike response” value was determined as 80.1 ± 47 spikes/s.
Take `C[C@H]1CCC[C@@]2(C)CCCC[C@]12O` [geosmin]: the “odor-evoked OSN spike response” value was 3.51 ± 21 spikes/s.
On to `CCCCCCO` [1-hexanol], for which the “odor-evoked OSN spike response” value stood at 53.6 ± 33 spikes/s.
`CCCC(=O)CC` [3-hexanone]: the “odor-evoked OSN spike response” value came to 53.1 ± 33 spikes/s.
As for `C=CC(O)CCCCC` (centres undefined) [1-octen-3-ol], the “odor-evoked OSN spike response” value came to 107 ± 43 spikes/s.
In the case of `CCCCCC(=O)OCC` [ethyl hexanoate], the “odor-evoked OSN spike response” value was determined as 74.4 ± 40 spikes/s.
